Source: PubChem BioAssay
Results filed as inconclusive are left out. Calls of active or inactive are those of the source.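 The calls were made as follows, unless noted: active = normalized viability below 100% at a tested concentration; inactive = the rest.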

Legend:
[1] = growth inhibition of DIPG glioma cells, dose response, cell-based, SU-DIPG-XVII, MIPE5.0, CellTiter-Glo, qHTS (AID 1347060; cut-off not given, nearly all actives have AC50 up to about 26 µM;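 also: cells exposed to compound for 48 hours before viability readout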); details: SU-DIPG-XVII viability, CellTiter-Glo ATP luminescence
[2] = growth inhibition of DIPG glioma cells, dose response, cell-based, SU-DIPG-XIII, MIPE4.0, CellTiter-Glo, qHTS (AID 1347061; cut-off not given, nearly all actives have AC50 up to about 37 µM;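 also: cells exposed to compound for 48 hours before readout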); details: SU-DIPG-XIII viability, CellTiter-Glo ATP luminescence
[3] = growth inhibition of DIPG glioma cells, dose response, cell-based, JHH-DIPG-1, MIPE4.0, CellTiter-Glo, qHTS (AID 1347062; cut-off not given, nearly all actives have AC50 up to about 27 µM;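 also: cells exposed to compound for two days before readout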); details: JHH-DIPG-1 viability, CellTiter-Glo ATP luminescence
[4] = growth inhibition of DIPG glioma cells, dose response, cell-based, SU-DIPG-IV, MIPE4.0, CellTiter-Glo, qHTS (AID 1347063; cut-off not given, nearly all actives have AC50 up to about 30 µM;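 also: compound exposure lasted 48 hours before the viability readout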); details: SU-DIPG-IV viability, CellTiter-Glo ATP luminescence
[5] = viability loss in pontine glioma line – cell-based, SU-DIPG-XXV, MIPE5.0, CellTiter-Glo, qHTS, dose response (AID 1347065; cut-off not given, nearly all actives have AC50 up to about 26 µM;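 also: cells exposed to compound for 48 hours before ATP readout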); details: CellTiter-Glo ATP luminescence
[6] = SU-DIPG-VI glioma cell viability, MIPE4.0 library, CellTiter-Glo luminescence, qHTS (AID 1347066; cut-off not given, nearly all actives have AC50 up to about 30 µM;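 also: cells exposed to compound for 48 hours before readout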); details: CellTiter-Glo ATP luminescence
[7] = JHH-DIPG-1 glioma cell viability, MIPE5.0 library, CellTiter-Glo luminescence, qHTS (AID 1347067; cut-off not given, nearly all actives have AC50 up to about 26 µM;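 also: cells exposed to compound for 48 hours before readout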); details: JHH-DIPG-1 glioma viability, CellTiter-Glo ATP luminescence
[8] = sensitizers of A549 cells to miR-34 induction, primary screen, imaging, A549 dox-inducible miR-34, nuclei and caspase counts (AID 1347080;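 active = compounds whose cell count with miR-34 switched on is under 0.7 times the count with it off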); details: A549 miR-34 inducible, Hoechst nuclei count, 48 h
[9] = modifiers of HSF1 nuclear foci, imaging, Selleck Cancer Library (AID 1347162; in the data active = plate-normalised HSF1 focus index below about 0.46); details: human cells, at 10 µM; SSMD: measured here: HSF1 foci SSMD mean; cell count: measured here: cell number; plate-normalised HSF1 focus index: stronger effect = lower value
[10] = survival rescue of mitochondrial mutant cells in low glucose, primary screen, MELAS cybrids, Rieske KO mouse fibroblasts, CellTiter-Glo (AID 1508586;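 active = mean z-score across replicates of 1.96 or higher in either the MELAS or the Rieske mutant cell line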;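 also: z relative to plate mean and SD of compound and empty wells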)
[11] = ovarian cancer cell viability with rucaparib, profiling panel, oncology-focused library, rucaparib conditional (AID 1508598); details: patient-derived ovarian cancer cells, CellTiter-Glo viability, 144 h, stronger effect = lower value
[12] = LFS_MB_P medulloblastoma growth inhibition, cell-based, chromothripsis tumors, cisplatin or BGB combos (AID 1671449; in the data active = inhibition above about 80%;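 also: cells exposed for 96 hours; 0% = vehicle DMSO and 100% = killing by high DMSO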); details: LFS_MB_P medulloblastoma cells
[13] = HDN33 neuroblastoma growth inhibition, cell-based, chromothripsis tumors, cisplatin or BGB combos (AID 1671450; in the data active = inhibition above about 80%;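 also: cells exposed to compound for four days; 0% = vehicle DMSO and 100% = cell killing by high DMSO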); details: HDN33 neuroblastoma cells, stronger effect = higher value
[14] = ICB984 medulloblastoma cell growth inhibition, synergistic combos for chromothripsis tumors, cisplatin or BGB combos (AID 1671451; call rule not given here;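 also: cells exposed for 96 hours before readout; 0% = vehicle DMSO and 100% = killing by high DMSO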); details: ICB984 medulloblastoma cells, drug combinations, stronger effect = higher value
[15] = HTB85 osteosarcoma cell growth inhibition, synergistic combos for chromothripsis tumors, BGB or cisplatin IC20 combos (AID 1671453; in the data active = inhibition above about 80%;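 also: cells exposed for 96 hours before readout; 0% = vehicle DMSO and 100% = high DMSO killing control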); details: HTB85 osteosarcoma cells, drug combinations, stronger effect = higher value
[16] = MDA-MB-436 breast carcinoma cell growth inhibition, synergistic combos for chromothripsis tumors, BGB or cisplatin combos (AID 1671458; call rule not given here;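 also: cells exposed for 96 hours; 0% = vehicle DMSO and 100% = killing by high DMSO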); details: MDA-MB-436 breast carcinoma growth inhibition, drug combinations, stronger effect = higher value
[17] = growth inhibition of BT084 medulloblastoma cells, cell-based, ICGC_MB145, cisplatin and BGB IC40 combos (AID 1671461; in the data active = inhibition above about 80%;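 also: cells exposed to drugs for 96 hours; 0% = vehicle DMSO and 100% = high DMSO full killing control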); details: drug combinations, stronger effect = higher value
[18] = growth inhibition of RCMB18 medulloblastoma cells, cell-based, cisplatin and BGB IC40 combos (AID 1671462; in the data active = inhibition above about 80%;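 also: cells exposed to compound for four days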); details: stronger effect = higher value

CN(C)Cc1c(C(=O)NCCOc2ccc(C(=O)NO)cc2)oc2ccccc12
AC50 [1]: 4.17 µM (active) | AC50 [2]: 4.69 µM (active) | AC50 [3]: 0.935 µM (active) | AC50 [4]: 3.32 µM (active) | AC50 [5]: 0.833 µM (active) | AC50 [6]: 2.96 µM (active) | AC50 [7]: 0.934 µM (active) | fold change ([8]; stronger effect = lower value, cell number ratio, induced over uninduced): 1.4 (inactive) | fold change ([8]; measured here: relative caspase fold change +Dox/-Dox): 0.9 | cell count ([8]; measured here: total cells with miR-34 induction, stronger effect = lower value): 1280 | cell count ([8]; measured here: total cells without miR-34 induction): 916 | SSMD [9]: 0.722 | cell count [9]: 7540 | plate-normalised HSF1 focus index [9]: 1.05 (inactive) | z-score ([10]; MELAS cybrid survival, CellTiter-Glo 48 h, stronger effect = higher value): 0.162 (inactive) | z-score ([10]; Rieske KO mouse fibroblast survival, CellTiter-Glo 72 h): -1.7 | viability ([11]; at 0.000305 µM, OCI-C5x cells, with rucaparib 10 µM, 100% = cells with rucaparib alone): 130% (inactive) | viability ([11]; at 0.000305 µM, OCI-C5x cells, without rucaparib): 128% (inactive) | viability ([11]; at 0.000305 µM, OCI-P5x cells, with rucaparib 20 µM, 100% = cells with rucaparib alone): 105% (inactive) | viability ([11]; at 0.000305 µM, OCI-P5x cells, without rucaparib): 104% (inactive) | viability ([11]; at 0.00122 µM, OCI-C5x cells, with rucaparib 10 µM, 100% = cells with rucaparib alone): 129% (inactive) | viability ([11]; at 0.00122 µM, OCI-C5x cells, without rucaparib): 123% (inactive) | viability ([11]; at 0.00122 µM, OCI-P5x cells, with rucaparib 20 µM, 100% = cells with rucaparib alone): 103% (inactive) | viability ([11]; at 0.00122 µM, OCI-P5x cells, without rucaparib): 104% (inactive) | viability ([11]; at 0.00488 µM, OCI-C5x cells, with rucaparib 10 µM, 100% = cells with rucaparib alone): 144% (inactive) | viability ([11]; at 0.00488 µM, OCI-C5x cells, without rucaparib): 128% (inactive) | viability ([11]; at 0.00488 µM, OCI-P5x cells, with rucaparib 20 µM, 100% = cells with rucaparib alone): 97.2% (active) | viability ([11]; at 0.00488 µM, OCI-P5x cells, without rucaparib): 101% (inactive) | viability ([11]; at 0.0195 µM, OCI-C5x cells, with rucaparib 10 µM, 100% = cells with rucaparib alone): 118% (inactive) | viability ([11]; at 0.0195 µM, OCI-C5x cells, without rucaparib): 131% (inactive) | viability ([11]; at 0.0195 µM, OCI-P5x cells, with rucaparib 20 µM, 100% = cells with rucaparib alone): 81.2% (active) | viability ([11]; at 0.0195 µM, OCI-P5x cells, without rucaparib): 97.1% (active) | viability ([11]; at 0.0781 µM, OCI-C5x cells, with rucaparib 10 µM, 100% = cells with rucaparib alone): 121% (inactive) | viability ([11]; at 0.0781 µM, OCI-C5x cells, without rucaparib): 138% (inactive) | viability ([11]; at 0.0781 µM, OCI-P5x cells, with rucaparib 20 µM, 100% = cells with rucaparib alone): 91.6% (active) | viability ([11]; at 0.0781 µM, OCI-P5x cells, without rucaparib): 104% (inactive) | viability ([11]; at 0.313 µM, OCI-C5x cells, with rucaparib 10 µM, 100% = cells with rucaparib alone): 123% (inactive) | viability ([11]; at 0.313 µM, OCI-C5x cells, without rucaparib): 132% (inactive) | viability ([11]; at 0.313 µM, OCI-P5x cells, with rucaparib 20 µM, 100% = cells with rucaparib alone): 69.9% (active) | viability ([11]; at 0.313 µM, OCI-P5x cells, without rucaparib): 79.9% (active) | viability ([11]; at 1.25 µM, OCI-C5x cells, with rucaparib 10 µM, 100% = cells with rucaparib alone): 135% (inactive) | viability ([11]; at 1.25 µM, OCI-C5x cells, without rucaparib): 150% (inactive) | viability ([11]; at 1.25 µM, OCI-P5x cells, with rucaparib 20 µM, 100% = cells with rucaparib alone): 82.3% (active) | viability ([11]; at 1.25 µM, OCI-P5x cells, without rucaparib): 77.6% (active) | viability ([11]; at 5 µM, OCI-C5x cells, with rucaparib 10 µM, 100% = cells with rucaparib alone): 8.92% (active) | viability ([11]; at 5 µM, OCI-C5x cells, without rucaparib): 7.82% (active) | viability ([11]; at 5 µM, OCI-P5x cells, with rucaparib 20 µM, 100% = cells with rucaparib alone): 5.56% (active) | viability ([11]; at 5 µM, OCI-P5x cells, without rucaparib): 34% (active) | inhibition ([12]; at 0.5 µM, stronger effect = higher value): 21.6% (inactive) | inhibition ([12]; measured here: combination with BGB IC20, at 0.005 µM): -27.6% | inhibition ([12]; measured here: combination with BGB IC40, at 0.005 µM): -6.96% | inhibition ([12]; measured here: combination with BGB IC40, at 0.05 µM): 9.02% | inhibition ([12]; measured here: combination with cisplatin, at 0.5 µM, stronger effect = higher value): 46.7% | inhibition ([12]; measured here: combination with cisplatin, at 5 µM, stronger effect = higher value): 110% | inhibition ([13]; BGB combo, at 5 µM): 99.4% | inhibition ([13]; at 0.5 µM): 78.8% (inactive) | inhibition ([13]; cisplatin combo, at 5 µM): 99.8% | inhibition ([13]; measured here: with BGB IC20 combination, at 0.5 µM): 69% | inhibition ([13]; measured here: with cisplatin IC20 combination, at 0.5 µM): 82.8% | inhibition ([13]; single agent, at 5 µM): 99.8% | inhibition ([14]; BGB IC20 combo, at 0.005 µM): 27.4% | inhibition ([14]; BGB IC40 combo, at 0.005 µM): 31.8% | inhibition ([14]; BGB IC40 combo, at 0.05 µM): 93.6% | inhibition ([14]; at 0.5 µM): -23.7% (inactive) | inhibition ([14]; cisplatin combo, at 0.05 µM): 93.4% | inhibition ([14]; cisplatin combo, at 0.5 µM): -34.8% | inhibition ([14]; cisplatin combo, at 5 µM): -32% | inhibition ([14]; measured here: 5 uM single agent, at 5 µM): -19.3% | inhibition ([15]; at 0.5 µM): 87.5% (active) | inhibition ([15]; measured here: with BGB IC20, at 0.5 µM): 87.4% | inhibition ([15]; measured here: with BGB IC20, at 5 µM): 99.8% | inhibition ([15]; measured here: with cisplatin IC20, at 0.5 µM): 90.7% | inhibition ([15]; measured here: with cisplatin IC20, at 5 µM): 99.9% | inhibition ([15]; single agent, at 5 µM): 99.8% | inhibition ([16]; at 0.5 µM): 43.7% (inactive) | inhibition ([16]; measured here: BGB combination, at 0.5 µM): 36% | inhibition ([16]; measured here: BGB combination, at 5 µM): 60% | inhibition ([16]; measured here: cisplatin combination, at 0.5 µM): 42% | inhibition ([16]; measured here: cisplatin combination, at 5 µM): 69.4% | inhibition ([17]; at 0.5 µM): 52% (inactive) | inhibition ([17]; cisplatin combination, at 0.5 µM): 79.4% | inhibition ([17]; cisplatin combination, at 5 µM): 101% | inhibition ([17]; measured here: BGB IC40 combination 0.05 uM, at 0.05 µM): 30.2% | inhibition ([17]; single agent, at 5 µM): 108% | inhibition ([18]; at 0.5 µM): 47.1% (inactive) | inhibition ([18]; cisplatin combo, at 5 µM): 96.9% | inhibition ([18]; measured here: BGB IC40 combination, at 0.05 µM): 20.1% | inhibition ([18]; measured here: combination with cisplatin, at 0.5 µM): 58.8% | inhibition ([18]; single agent, at 5 µM): 92.2%
